# Measurements reported in the supplement of paper PMC10681739.
# Target: T1, ETS1 (UniProt P14921)
# T1 sequence: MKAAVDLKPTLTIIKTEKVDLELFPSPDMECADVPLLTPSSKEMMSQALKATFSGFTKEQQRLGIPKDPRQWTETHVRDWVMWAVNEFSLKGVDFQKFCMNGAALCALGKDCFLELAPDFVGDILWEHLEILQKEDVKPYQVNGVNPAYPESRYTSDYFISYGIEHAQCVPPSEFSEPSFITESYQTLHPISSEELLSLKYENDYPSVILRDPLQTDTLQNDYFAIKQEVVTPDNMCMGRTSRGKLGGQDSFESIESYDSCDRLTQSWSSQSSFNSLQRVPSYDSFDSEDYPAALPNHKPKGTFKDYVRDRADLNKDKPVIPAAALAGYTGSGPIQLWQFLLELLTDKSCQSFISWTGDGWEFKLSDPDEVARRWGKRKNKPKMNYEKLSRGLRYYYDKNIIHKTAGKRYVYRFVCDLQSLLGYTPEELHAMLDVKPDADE
# Experiment: ETS1 binding intensity (PBM fluorescence), ETS1 alone (arbitrary fluorescence units); higher = stronger binding
# Details: ETS1 concentration 1 nM; RUNX1 concentration 0 nM
# Experimental: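 Cooperative genomic-context PBM: 36-bp genomic probes with neighbouring ETS1 and RUNX1 sites, double-stranded on Agilent 4x180k arrays. Full-length recombinant human ETS1 (1 nM) was incubated alone or with RUNX1 (25 nM) and detected with anti-ETS1 antibody plus Alexa488 secondary. Value is the median fluorescence intensity over 4 replicate spots; the ETS1+RUNX1 data were normalised to the ETS1-only data using probes without RUNX1 sites. The 36-bp variable region sits on the array probe with constant linker/primer flanks that are not printed.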
row,Sequence,ETS1 binding intensity
1,TTTCCAGAGGATGTAGCTTCTGCGGGAGAGCTTCAA,546
2,CCGAGACACATGGGATGTGGGCGGGAGGAGGAATTG,715
3,GCCCCCATGCTTCCTGTTGTGGGAGATGAAGTGTGG,1710
4,CATGGTTGTTATTTCCTCACCACAATATGTGACATT,386
5,GTGAGCCTGTAAAGGAAATTGAGGTTATGTGGCTCA,981
6,AGCACTTCCGTTTGGGCAGGGCTGCGGGCCGGAGGG,911
7,CTCCGATTGAGAACAGGAAGCCACAGGCCAATACAA,2660
8,AACCCACCGGATGGAAGCTGCCACTCAGCCGCAGGA,1100
9,TGGAATTGAAAGGAAGCTGGCGCCACCGCAGAGGAC,658
10,TAAAACACCAGGAAACTCTGTGGTGAGTGGGAGGTG,787
11,TTTGTGCCCCAACTTCCTCTGTGGCTTTTGGGTGGG,650
12,AGGCGGCAGGAAATGACCCCATCCCGCAGCCTGGGC,2480
13,GGTCTGGAGGATGTTTGCAGCTGCTGTGGGTGGTGG,586
14,CTTGTTCTATTTCCTGTTTGTGGTGAGTGACTGTCT,4300
15,GGCGGATGGGGAGAAGAGAGTGGCTGTGGTCTCTGG,371
16,ACCCAGTAGGGGCCAGGATGTGGTGAAAAGAGAATT,1610
17,TCTACATCCTGCAGTTCTCCATTGTGGCCATTAGGT,443
18,AGAGCGAGGAGGACTTCCTGCGGCAGGTCGGCGTGA,635
19,CTTAGTGTTTGAGGATGTGGGTTTTACAATCAGATC,845
20,TGTCAGCTGCGTTTCCGCGGTCGCGGGTGAGTGTGC,418

row,Sequence,ETS1 binding intensity
1,AAGGTGGAAAAAGGATGTGGTTCTAAGCTGGCTTCT,887
2,CTCTTTCACAAAGGAAATGGAAACCACAAAGAGGAC,2140
3,GTGGCGGGGCGGAAGTTCACATGTGTGGTATGTAGA,2720
4,CTCAGCGGAAGAGCGGGCCTCTGGGCCGCAGTGACC,478
5,GGCTTTTCCGGGATCCCTTTCGCCTCATCACCGCAG,522
6,TAGCCGTACGGAAATGTTTGTGGTTCTCTGCATCTA,647
7,CCGCTGAGAACAGGATGTGGGTGTCAGGAGGTGAAG,4850
8,TCTGGGCTGACTTCCTGGCTTCGTCCCACAACTTCA,668
9,GCCACACTGGCGGAAATGGTGGTTACTGTTCGAGCC,3510
10,TTTATCCTTATTTCCTGGCTTCGCCCACAAGCACAG,599
11,TCTCTACTTCCCATTATTTCTGTGGTTAATTTCACC,369
12,GACCAATGTAAACAAGGATGTGGGTTCTCCGGGCAC,929
13,CCCGCTGTCACTTCCTGCTTCCCTCCCGCACACGTG,2700
14,GCAGAAACAGGAAGAGACAGGGCTGACCGCAGCAGG,1290
15,GCTCTGGGTCACACAGGATGTGGTTTTTGAAGTTTG,8060
16,CAGAGAAACAGGAAGAACAGTGGTTTCAACTGAAAT,1310
17,CAAGAATGAGAAAGGAAGCTGGCGGTTGGGCAGGTG,890
18,CCGAAGAGGAAGCTCCACAGGACCTCCGCGGTCAGC,397
19,TTGACCCGGACGTGGACAAAAGACCGCAAAGGACGC,806
20,TGCTTAGAACACGGAAACACTGAGGTTTTACTTTGA,482
